PubChem BioAssay AID1445 (SRMLSC, 2008)
The whole screen tested about 220,000 compounds, of which about 910 (0.41%) were called active.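 How the source made its calls: active means primary inhibition above the hit cutoff, then over 50% inhibition at one or more dose response concentrations (cut at about 23% in these data, passing the limit was not always enough); inconclusive means conflicting primary data, or primary hits not chosen for dose response; inactive means low primary inhibition, or under 50% at every dose.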 The full list was thinned out, with actives kept by preference. Entries with a potency or affinity are not part of this list.

target: Aminopeptidase N (Plasmodium falciparum (isolate 3D7)) (UniProt O96935); test: malaria alanyl aminopeptidase activity blockers – biochemical, fluorogenic H-Leu-NHMec substrate, 1536-well (AID 1445); details: recombinant M1AAP, H-Leu-NHMec fluorogenic kinetic assay; at 30 µM, hits give high values unless noted;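 further: plate controls were DMSO full reaction for no effect and no enzyme background for full effect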
Sequence (O96935 whole entry, looked up): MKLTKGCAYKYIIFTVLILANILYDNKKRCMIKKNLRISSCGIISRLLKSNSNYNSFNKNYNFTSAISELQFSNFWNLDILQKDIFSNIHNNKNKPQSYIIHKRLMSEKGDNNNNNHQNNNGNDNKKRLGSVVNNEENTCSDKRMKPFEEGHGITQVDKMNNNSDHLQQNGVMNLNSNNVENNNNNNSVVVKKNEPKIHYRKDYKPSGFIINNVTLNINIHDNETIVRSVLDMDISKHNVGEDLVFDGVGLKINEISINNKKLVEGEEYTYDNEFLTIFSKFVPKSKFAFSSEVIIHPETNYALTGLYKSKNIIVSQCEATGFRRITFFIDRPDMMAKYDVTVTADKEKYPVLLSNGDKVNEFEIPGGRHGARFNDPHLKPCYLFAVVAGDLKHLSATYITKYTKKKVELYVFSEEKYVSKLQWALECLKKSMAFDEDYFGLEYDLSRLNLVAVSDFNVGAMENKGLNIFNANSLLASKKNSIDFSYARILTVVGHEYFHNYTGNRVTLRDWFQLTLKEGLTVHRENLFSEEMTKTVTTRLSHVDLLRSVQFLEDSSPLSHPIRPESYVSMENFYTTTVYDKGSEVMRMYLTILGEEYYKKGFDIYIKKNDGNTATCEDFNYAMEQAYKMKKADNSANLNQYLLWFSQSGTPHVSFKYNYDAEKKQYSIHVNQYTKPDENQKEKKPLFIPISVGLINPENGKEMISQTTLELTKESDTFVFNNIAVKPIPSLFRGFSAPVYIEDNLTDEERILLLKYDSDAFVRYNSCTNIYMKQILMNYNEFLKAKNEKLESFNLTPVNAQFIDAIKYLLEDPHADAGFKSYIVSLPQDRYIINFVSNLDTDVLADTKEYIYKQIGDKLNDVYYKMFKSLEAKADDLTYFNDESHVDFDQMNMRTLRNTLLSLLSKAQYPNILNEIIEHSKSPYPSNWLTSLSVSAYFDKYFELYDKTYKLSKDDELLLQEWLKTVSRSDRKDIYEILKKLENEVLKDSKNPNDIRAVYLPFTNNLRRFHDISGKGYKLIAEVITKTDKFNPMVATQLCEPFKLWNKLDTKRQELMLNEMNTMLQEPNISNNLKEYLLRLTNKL

inhibition, inactive:
COc1ccc(S(=O)(=O)NCc2cc(-c3ccccc3Cl)no2)cc1 1.55%
COc1ccc(C2OC(=O)C(C)(C)C(=O)C2(C)C)cc1OC (centres undefined) -0.38%
COc1cc(/C=C2/C(=N)N3C=CSC3=NC2=O)ccc1OCCCOc1cc(C)ccc1C -5.49%
CC1CCCCN1C(=S)NC(=O)c1cccs1 (centres undefined) 13.7%
Nc1cc(=O)[nH]c(SCC(=O)Nc2ccccc2-c2ccccc2)n1 2.73%
CC(=O)N1CCN(C(C)=O)C1c1ccccc1 4.82%
CC(=O)N1N=C(c2ccc(C)cc2)CC1c1ccco1 (centres undefined) 6.1%
CCN(CC)Cc1c(O)ccc2c(-c3ccccc3)cc(=O)oc12 8.74%
COc1ccc(/C=C2\CCCC3C2=NN(C(=O)COC(=O)CNC(=O)c2ccccc2)C3c2ccc(OC)cc2)cc1 (centres undefined) 2.31%
COc1ccc(C(=O)N/N=C/c2c(CO)cnc(C)c2O)cc1 14.8%
COC(=O)C1=C(C(=O)OC)[C@@H]2N(Cc3ccccc3)c3ccccc3[C@@]23C[C@@H](C(=O)OC)N=C3N1 7.23%
COc1ccc(-c2nnn(CC(=O)N(CC(=O)NCCC(C)C)Cc3cccs3)n2)cc1OC 13.8%
O=c1c2[nH]c3ccccc3c2ncn1CCN1CCCCC1 8.11%
COc1ccccc1NS(=O)(=O)c1ccc(Cl)c(NC(=S)NC(=O)C2CCCC2)c1 6.44%
CC(C)(C)NC(=O)CSc1nnc(SCC(=O)NC(C)(C)C)s1 1.09%
Clc1cccc(NC2=NCCC2)c1 0.77%
NC(=O)c1cc2c3ccccc3ccn2c1-c1ccccc1 0.96%
CCOc1ccc(C(=O)N/N=C(/C)C2C(=O)c3ccccc3C2=O)cc1 4.51%
Nc1nonc1C(=O)N/N=C/c1ccncc1 9.52%
O=C1CCn2nc(-c3ccc(Cl)cc3)cc2N1 0.78%
CCC(C)NC(=O)CSc1nc(-c2cccs2)cc(C(F)(F)F)n1 (centres undefined) 18.3%
O=C(O)CCN1C(=O)/C(=C/c2ccc(-c3nc4ccccc4s3)o2)SC1=S -3.38%
C/C(N)=C(/C#N)C(=O)COC(=O)Cc1coc2cc(C)ccc12 4.44%
Cc1cccc(C(=O)Nc2sc(C)c(-c3ccccc3)c2C#N)c1 3.54%
CCN1C(=O)S/C(=C/c2c(OCc3ccc(C(=O)O)cc3)ccc3ccccc23)C1=O 9.62%
CCn1c(CNC(=O)c2cccs2)nnc1SCC(=O)Nc1ccc(Cl)cc1 4.83%
CC(C(=O)NC1=NCCS1)N1C(=O)c2ccccc2C1=O (centres undefined) 22.3%
Cc1ccc(C)c(NC(=O)c2ccccc2NS(=O)(=O)c2cc([N+](=O)[O-])ccc2C)c1 8.58%
Cc1ccc(S(=O)(=O)N(C)Cc2ccc(C(=O)N/N=C/c3ccc(OC(F)F)cc3)cc2)cc1 -2.98%
Cc1cc(C)n(CC(=O)N/N=C/c2cc([N+](=O)[O-])ccc2O)n1 31.6%
CCc1nnc(NS(=O)(=O)c2ccc(NC(=S)NC(=O)c3ccccc3)cc2)s1 13.4%
CCC(C)(C)NC(=O)CN(Cc1ccccc1Cl)C(=O)CCC(=O)Nc1cc(C)ccn1 1.69%
CC(C)c1ccc(-c2csc(NC(=O)c3cccs3)c2C(=O)O)cc1 8.46%
COc1ccc(/C=N/NC(=S)Nc2ccccc2)cc1COc1ccc(Br)cc1 5.9%
Cc1ccc(C2C=C(c3ccccc3)Nc3nc(N4C(=O)CCC4=O)nn32)cc1 (centres undefined) 4.75%
COc1ccc(CNC(=O)c2csc(Cc3ccccc3)n2)cc1 2.78%
NC(=O)Cn1nc(C(F)(F)F)c2c1CCCC2 10.1%
COc1ccccc1NC1=NC(C)(C)N=C(N)N1 0.34%
O=C(/C=C/c1ccc(S(=O)(=O)N2CCOCC2)cc1)NCc1ccc(Cl)cc1 -0.73%
COc1cccc(-c2nnc(SCc3cccnc3)o2)c1 1.1%
CC(C)Oc1ccc2c3c(c(=O)oc2c1)CCC3 3.02%
O=[N+]([O-])c1cc2oc3c(c2c(C=NCc2ccccc2)c1O)CCCC3 -0.25%
CCOC(=O)c1[nH]cnc1C(=O)Nc1ccccc1 19.7%
COc1ccc(Br)cc1/C=N/NC(=O)c1cc(Br)ccc1O 9.13%
Cc1ccc(S(=O)(=O)Nc2ccc(Cl)cc2C(=O)c2ccccc2)cc1 3.73%
CC12CCC(C/C1=N\N=C1\NC(=O)/C(=C\c3cccc(Br)c3)S1)C2(C)C (centres undefined) 6.04%
Cc1ccc(NC(=O)Nc2sc(=S)n(C)c2C)cc1 -0.53%
CCOc1ccccc1CN1CCN(Cc2[nH]c3ccccc3c2C)CC1CCO (centres undefined) -0.18%
O=C(O)CCc1ccc(-c2ccccc2)n1NC(=O)c1cccs1 6.72%
Cc1nc(N)sc1C(=O)N/N=C/c1ccccc1[N+](=O)[O-] 5.94%
CC(C)C(=O)Nc1cccc(-c2nc3ccccc3o2)c1 1.29%
CCOC(=O)c1ccc(C(=O)OCC)nc1 -0.25%
CCC1CCCCN1CCCNC(=O)CC1Oc2ccccc2NC1=O (centres undefined) 7.18%
Oc1[nH]c2ccc(Br)cc2c1N=Nc1ccc(C(F)(F)F)cn1 4.3%
COc1cc(/C=C2\OC(=O)c3c(OC)cccc32)ccc1O 18.4%
CS(=O)(=O)NN1C(=O)c2ccccc2NC12CCCC2 6.27%
Cc1ccc(CSc2ncccc2C(=O)O)cc1 1.82%
COc1ccc(-c2csc(NC(=O)c3cccs3)c2C(=O)O)cc1OC 19.5%
CCCCN(CCCC)CC(O)CN1C(=O)NC(C)(C)C1=O (centres undefined) -3.19%
COc1ccc2c(c1)OC13CCCCC1C2C(C(=O)c1ccccc1)C(=O)N3 (centres undefined) -8.77%
C=CCn1c(CNc2ccccc2)nnc1SCC(=O)N/N=C/c1ccccc1O 30.8%
Cc1nc(N)nc(-c2ccccc2O)n1 7.96%
COC(=O)c1c(C)oc2ccc(NS(=O)(=O)c3cccs3)cc12 6.82%
O=C(CSc1nnc(CNc2ccc(Cl)cc2)o1)Nc1nc2ccccc2s1 -13%
N#CC1=C(N)C2=CCCC[C@H]2[C@H](c2ccccc2)C1(C#N)C#N 0.19%
CCOP(=O)(O)c1cccc(OCCOCCOc2cccc(P(=O)(O)OCC)c2)c1 -1.13%
COc1ccccc1NS(=O)(=O)c1cc(NC(=O)c2cccs2)ccc1N1CCOCC1 3.5%
COc1ccc(N2CCN(C(=O)COc3ncnc4ccccc34)CC2)cc1 0.28%
O=C(Nc1ccc(O)cc1)c1ccc2c(c1)C(=O)N(Cc1ccco1)C2=O 3.19%
OCCC1CN(Cc2c(F)cccc2Cl)CCN1C1CCCC1 (centres undefined) -1.58%
COc1ccc(/C=C/C(=O)Nc2sc(Cc3ccccc3)c(C)c2C(N)=O)cc1 10.2%
Cc1cc(Cl)ccc1OCCCC(N)=O 1.94%
COCCn1c(SCC(=O)NC(=O)NCc2ccccc2)nc2ccccc21 -0.93%
CCOc1ccc(N(C(=O)c2ccccc2Cl)C2=NC(C)(C)CS2)cc1 5.11%
COc1cccc2[nH]c3c(=O)n(CCCN4CCOCC4)cnc3c12 4.76%
Cc1occc1C(=O)NNC(=O)c1ccccc1Br -1.69%
COc1ccc(-n2c(NC(=O)c3ccco3)c(C#N)c3nc4ccccc4nc32)cc1 3.92%
COc1ccc(/C=C(/C#N)C(=O)Nc2ccc(O)cc2)cc1C(=O)O 15.9%
O=C(O)c1ccc(N2C(=O)c3cccc4c(C(=O)O)ccc(c34)C2=O)cc1 10.1%
CCOC(=O)c1ccc2[nH]c3c(c2c1)CCCC3O (centres undefined) 0.31%
Cc1cccc(S(=O)(=O)Nc2nc3ccccc3nc2NCc2ccco2)c1 14.8%
CC(C(=O)N1CCN(C)CC1)N1C(=O)c2ccccc2C1=O (centres undefined) 7.24%
O=C(c1ccc2c(=O)n3c(nc2c1)CCCCC3)N1CCN(c2ccccc2)CC1 7.74%
Cc1ccc(NC2=C(Cl)C(=O)OC2OC(=O)c2ccco2)cc1C (centres undefined) 5.26%
Cc1cc(C)n(-c2nc3ccccc3nc2N2CCCCCC2)n1 5.75%
O=C1CCCc2c1nc(-c1ccc(F)cc1)n2O 0.92%

inhibition, active:
CC(C)CCNC(=O)CN(Cc1ccc2c(c1)OCO2)C(=O)Cn1nnc(-c2cccs2)n1 24.4%
CC12CC(NC(=O)N1Cc1ccccc1)c1ccccc1O2 (centres undefined) 25.3%
CCCS(=O)(=O)N1CCC(C(=O)c2cccc(C(F)(F)F)c2)CC1 23.4%
CC(C)Oc1ccc2ccccc2c1C=O 23.8%
O=S(=O)(Nc1nccs1)c1cc(Cl)ccc1Cl 25.8%
N#C/C(=N\Nc1cccc(Cl)c1)C(=O)c1ccccc1 23.3%
Cc1ccc(C)c2[nH]c(=O)c(C(c3nnnn3Cc3ccco3)N3CCc4ccccc4C3)cc12 (centres undefined) 24.6%
Cc1ccc(-n2c(SCc3cn4ccsc4n3)nc3ccccc3c2=O)cc1 25.9%
